Sampled rows, rich in hits. Any-hit rate of the full collection: about 19%.
TDP1 cell CPT: growth inhibition of DT40 Tdp1-/-;hTDP1 cells with camptothecin (screen for TDP1 inhibitors) | chicken DT40 Tdp1-/-;hTDP1 cells + 20 nM CPT, ATP luminescence, 48 h | 12% of 420,000 active | Potency, µM (top dose mostly 46.2 µM), for inactives: at the highest dose activity change, negative = growth inhibition, actives largely listed as inhibitors; further: potency means the concentration at half of the fitted maximal effect; nearly all actives have a fitted effect of over 55% in size
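Chicken DT40 Tdp1-/- cells complemented with human TDP1, 400 cells/well, exposed to compounds plus 20 nM camptothecin for at least 48 h at 37 C; viability read as ATP content by CellTiter-Glo luminescence.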
ELG1 DNA repair: blocks ELG1-dependent DNA repair in HEK293T cells. HEK293T ELG1-luciferase reporter, luminescence, 16 h; DNA damage induced by 5-fluorouridine. Potency, µM (top dose mostly 46.1 µM), without a hit: at the highest dose activity change, negative = inhibition, hits mostly inhibitors. 2.3% of 330,000 active. AID 504467; further: potency means the concentration at half of the fitted maximal effect; nearly all actives have a fitted effect of over 55% in size
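HEK293T cells expressing luciferase-tagged ELG1 (2,000/well) received 5-Fluorouridine plus compound or DMSO for 16 hr at 37 °C. Luciferase was read by ONE-Glo luminescence after 30 min at room temperature.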
IL1B secr inh: inhibitors of inflammasome signaling (IL-1 beta secretion) | activity change, % at 57.5 µM | AID 743279 | THP-1 LPS/ATP IL-1B secretion, AlphaLISA, 16 h; stronger effect = lower value | 4.7% of 360,000 active; in the data active means activity change below about -50%; inconclusive means mostly about -30% to -49%
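THP-1 cells pretreated 1 hr with compounds (up to 57.5 uM final), then stimulated with LPS (250 ng/mL final) plus ATP (1.25 mM final); secreted IL-1B measured by AlphaLISA after 16 hr, decreased signal indicating inhibition.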
Giardia kill: kills Giardia lamblia; 0.15% of 340,000 active; Giardia lamblia trophozoite viability; AID 540267; activity change, % at 7.66 µM, hits read low; in the data active means activity change below about -80%; inconclusive means between about -30% and that limit;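 further: parasites exposed to compound for two days anaerobically before the ATP read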
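Luminescence from cellular ATP indicates surviving trophozoites (100 cells/well) following 48 hrs anaerobic compound treatment at 37 deg C; signal develops 15-30 min at room temperature.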
TDP1 inh: TDP1 (human) enzyme inhibition | Q9NUW8 | recombinant TDP1, AlphaScreen DNA substrate cleavage | Potency, µM (highest dose often 130 µM), for the others: at the highest dose activity change, negative = inhibition, hits mostly inhibitors | 0.28% of 350,000 active | AID 485290; further: potency means the concentration at half of the fitted maximal effect; nearly all actives have a fitted effect of over 40% in size
Target sequence (Q9NUW8 whole entry, looked up): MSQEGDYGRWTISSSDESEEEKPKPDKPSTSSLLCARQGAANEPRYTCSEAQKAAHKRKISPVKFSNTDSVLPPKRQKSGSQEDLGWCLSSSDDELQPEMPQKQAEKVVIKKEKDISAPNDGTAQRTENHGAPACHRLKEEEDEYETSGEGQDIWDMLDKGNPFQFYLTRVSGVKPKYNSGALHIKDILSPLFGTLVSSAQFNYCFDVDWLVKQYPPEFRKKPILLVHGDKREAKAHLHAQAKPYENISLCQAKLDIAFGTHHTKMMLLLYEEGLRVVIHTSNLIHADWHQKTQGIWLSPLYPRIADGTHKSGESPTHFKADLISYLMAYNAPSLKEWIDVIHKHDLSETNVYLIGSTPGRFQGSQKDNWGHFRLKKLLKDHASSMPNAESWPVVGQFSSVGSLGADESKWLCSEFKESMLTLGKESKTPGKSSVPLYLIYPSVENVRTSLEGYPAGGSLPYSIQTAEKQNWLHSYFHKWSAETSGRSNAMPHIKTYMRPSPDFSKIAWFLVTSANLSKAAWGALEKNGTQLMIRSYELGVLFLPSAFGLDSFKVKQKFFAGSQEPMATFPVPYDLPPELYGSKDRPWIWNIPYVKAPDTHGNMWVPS
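Signal: AlphaScreen proximity between streptavidin donor and anti-FITC acceptor beads on intact substrate. Reaction: Tdp1 1 nM, substrate 15 nM final, 5 min RT after 15 min compound preincubation.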
DT40 TDP1 no CPT: qHTS for Inhibitors of human tyrosyl-DNA phosphodiesterase 1 (TDP1): qHTS in cells in absence of CPT; DT40 Tdp1-/- hTDP1 cells, no CPT, ATP luminescence, 48 h; Potency, µM (top dose mostly 46.2 µM), inactives show at the highest dose activity change, negative = growth inhibition, most hits filed as inhibitors; 15% of 420,000 active; AID 686978, 2013; further: potency means the concentration at half of the fitted maximal effect; nearly all actives have a fitted effect of over 55% in size
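A cellular qHTS used chicken DT40 cells lacking endogenous Tdp1 but carrying stably transfected human TDP1. Compounds were applied without camptothecin, and cell growth kinetics were judged by ATP-dependent luminescence after ≥48 hr.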
* hit, by the source's call; ! = repeats disagree; [ ] = remark or other dose. Unless noted, the call rests on the fitted dose curve; in most records, active means well fitted curve in the direction sought with a large enough effect; inconclusive means small, poorly fitted or top-dose-only effect, or another doubt; inactive means no such curve, though single readings can be large; an effect the other way counts as inactive or inconclusive. On the % scale 0 is the no-effect control and ±100 the full control effect.

How did O=C(c1ccccc1)c1nn(-c2ccccc2)c(=O)cc1C(F)(F)F do in these assays?
TDP1 cell CPT: -6%; ELG1 DNA repair: inconclusive; IL1B secr inh: -88*; Giardia kill: 1; TDP1 inh: -4%; DT40 TDP1 no CPT: inconclusive

What do the screens show for `COc1ccc(N2CCN(S(=O)(=O)c3ccc4c(c3)CCCC4)CC2)c([N+](=O)[O-])c1`?
TDP1 cell CPT: 16µM*; ELG1 DNA repair: -9%; IL1B secr inh: -62*; Giardia kill: 7; TDP1 inh: 8%; DT40 TDP1 no CPT: 23µM*

How did COc1ccc(C(=O)OC(COc2ccccc2)Cn2ccnc2)cc1 (stereo not given) do in these assays?
TDP1 cell CPT: -12%; ELG1 DNA repair: 18%; IL1B secr inh: -90*; Giardia kill: 37; TDP1 inh: 6%; DT40 TDP1 no CPT: inconclusive

What do the screens show for `Cn1c(=O)c([N+](=O)[O-])c(NCC(O)c2ccccc2)c2ccccc21` (stereo not given)?
TDP1 cell CPT: inconclusive; ELG1 DNA repair: -10%; IL1B secr inh: 17; Giardia kill: 26; TDP1 inh: 5%; DT40 TDP1 no CPT: 18µM*

Results for Cc1ccc(CN2CCC[C@]3(N[C@H](c4ccc(C(F)(F)F)cc4)[C@@H]4C(=O)N(Cc5ccccc5)C(=O)[C@@H]43)C2=O)cc1 ?
TDP1 cell CPT: 21µM*; IL1B secr inh: -14; DT40 TDP1 no CPT: 21µM*

What do the screens show for `Cc1ccc(S(=O)(=O)Cc2sc3ccccc3[n+]2C)cc1`?
TDP1 cell CPT: -25%; ELG1 DNA repair: -14%; IL1B secr inh: 11; Giardia kill: 8; TDP1 inh: 3%; DT40 TDP1 no CPT: inconclusive

How did O=C1C=C(Nc2ccc(O)cc2)CC(c2ccco2)C1 (stereo not given) do in these assays?
TDP1 cell CPT: 21µM*; ELG1 DNA repair: 13%; IL1B secr inh: 12; Giardia kill: 6; TDP1 inh: 3%; DT40 TDP1 no CPT: 23µM*

What do the screens show for `Cc1c(C(=O)NCc2cccnc2)oc2ccc(S(=O)(=O)N3CC(C)CC(C)C3)cc12` (stereo not given)?
TDP1 cell CPT: inconclusive; ELG1 DNA repair: -6%; IL1B secr inh: 36; Giardia kill: -3; TDP1 inh: 3%; DT40 TDP1 no CPT: -29%

What do the screens show for `O=C(O)COc1ccc(OCCNC[C@@H](O)COc2ccccc2)cc1`?
TDP1 cell CPT: 8%; TDP1 inh: 14%[56.1 µM]; DT40 TDP1 no CPT: -6%

Results for COc1cccc(CNC(=O)CSc2n[nH]c(-c3ccccc3Cl)n2)c1OC ?
TDP1 cell CPT: -28%; TDP1 inh: -3%; DT40 TDP1 no CPT: -23%

Results for CCOC(=O)N1CCN(S(=O)(=O)c2ccc(C(=O)NNc3nc4ccc(Cl)cc4s3)cc2)CC1 ?
TDP1 cell CPT: 21µM*; ELG1 DNA repair: inconclusive; IL1B secr inh: 110; Giardia kill: -9; TDP1 inh: 8%; DT40 TDP1 no CPT: 21µM*

What do the screens show for `CC(C)(C)n1nnnc1C(c1ccc(C(F)(F)F)cc1)N(Cc1ccc(F)cc1)Cc1ccco1` (stereo not given)?
TDP1 cell CPT: inconclusive; ELG1 DNA repair: -5%; IL1B secr inh: -15; Giardia kill: -21; TDP1 inh: 0%; DT40 TDP1 no CPT: 21µM*

How did Cc1ccc(Nc2nc(/N=C/NO)n[nH]2)cc1C do in these assays?
TDP1 cell CPT: -24%; ELG1 DNA repair: 0%; IL1B secr inh: 12; Giardia kill: -4; TDP1 inh: 1%; DT40 TDP1 no CPT: 2%

What do the screens show for `CCOC(=O)c1c(C)[nH]c(C(=O)NNC(=O)c2ccccc2)c1C`?
TDP1 cell CPT: -11%; ELG1 DNA repair: inconclusive; IL1B secr inh: -2; Giardia kill: -1; TDP1 inh: 4%; DT40 TDP1 no CPT: -7%

What do the screens show for `COc1ccc(-n2nc(C(=O)N3CCC(C#N)CC3)c3c4ccccc4n(C)c3c2=O)cc1`?
TDP1 cell CPT: 2%; IL1B secr inh: 47; Giardia kill: 0; DT40 TDP1 no CPT: -16%

How did COc1cc(/C=N/NC(=S)N/N=C/c2cc(OC)c(OC)c(OC)c2)cc(OC)c1OC do in these assays?
TDP1 cell CPT: 4.1µM*; ELG1 DNA repair: inconclusive; IL1B secr inh: 10; Giardia kill: 13; TDP1 inh: 3%; DT40 TDP1 no CPT: 3.7µM*

Results for COc1ccc(-c2noc(CCC(=O)N3CCN(c4cccc(F)c4)CC3)n2)cc1 ?
TDP1 cell CPT: inconclusive; ELG1 DNA repair: inconclusive; IL1B secr inh: 0; Giardia kill: -10; TDP1 inh: 1%[56.1 µM]; DT40 TDP1 no CPT: inconclusive

What do the screens show for `Cc1c(C(=O)NCCCN2CCCC2=O)cnn1-c1ncc2c(n1)-c1ccccc1CC2`?
TDP1 cell CPT: 5%[9.04 µM]; DT40 TDP1 no CPT: -18%

How did Cc1ccc(NC(=O)C2CCN(S(=O)(=O)c3c(C)noc3C)CC2)c(C)c1 do in these assays?
TDP1 cell CPT: 2%; TDP1 inh: -5%; DT40 TDP1 no CPT: -10%

Results for O=C(NC1CCN(Cc2ccccc2)CC1)c1ccccc1NS(=O)(=O)c1ccc(F)cc1 ?
TDP1 cell CPT: inconclusive; ELG1 DNA repair: 5%; IL1B secr inh: 29; Giardia kill: 10; TDP1 inh: 0%; DT40 TDP1 no CPT: inconclusive

How did Cc1ccccc1C(=O)N(Cc1sccc1C)C1CCS(=O)(=O)C1 (stereo not given) do in these assays?
TDP1 cell CPT: 5%; TDP1 inh: -2%; DT40 TDP1 no CPT: -13%

Results for Cc1cc(C(=S)N2CCOCC2)c(C)n1-c1ccc(F)cc1 ?
TDP1 cell CPT: 0%; ELG1 DNA repair: -29%; IL1B secr inh: -7; Giardia kill: -10; TDP1 inh: 5%; DT40 TDP1 no CPT: 17%

What do the screens show for `Cn1c(SCc2cccc(F)c2)nc2c([nH]c3ccccc32)c1=O`?
TDP1 cell CPT: 7.3µM*; TDP1 inh: 1%; DT40 TDP1 no CPT: inconclusive

What do the screens show for `COc1ccc(S(=O)(=O)N2CCN(CC(=O)Nc3ccc(C)c(F)c3)CC2)cc1`?
TDP1 cell CPT: inconclusive; ELG1 DNA repair: -13%; IL1B secr inh: -61*; Giardia kill: 12; TDP1 inh: 9%; DT40 TDP1 no CPT: 18µM*

How did CCN(CC)c1ccc(S(=O)(=O)N(CC)CC)cc1NC(=O)c1cccnc1 do in these assays?
TDP1 cell CPT: 3%; ELG1 DNA repair: inconclusive; IL1B secr inh: -16; Giardia kill: 2; TDP1 inh: 2%; DT40 TDP1 no CPT: inconclusive

Results for CC(OC(=O)c1cccs1)C(=O)NCc1ccco1 (stereo not given) ?
TDP1 cell CPT: -15%; ELG1 DNA repair: 7%; IL1B secr inh: 2; Giardia kill: 5; TDP1 inh: -4%; DT40 TDP1 no CPT: 4%

How did CCC(=O)Oc1ccc(-c2nc3ccccc3c(=O)o2)cc1 do in these assays?
TDP1 cell CPT: -24%; TDP1 inh: -1%; DT40 TDP1 no CPT: -12%

How did Cc1nc2c(OCc3cc(Cl)cc(Cl)c3)cccn2c1N(C)C(=O)CCC1CCCC1 do in these assays?
TDP1 cell CPT: inconclusive; IL1B secr inh: -67*; DT40 TDP1 no CPT: inconclusive

Screening data (PubChem BioAssay)
